Test results from PubChem BioAssay (NCATS).
Where “and” joins values, the source holds several entries; their conditions need not be identical. Equal values may be shown once. Inconclusive results are not listed. Calls of active or inactive are those of the source. Calls come from the whole dose curve; as a rule, active = well fitted curve in the direction sought with a large enough effect; inconclusive = small, poorly fitted or top-dose-only effect, or another doubt; inactive = no such curve, though single readings can be large; an effect the other way counts as inactive or inconclusive.

Key:
CRL-7250 = normal cell line; experiment: Cytotoxic Profiling of Annotated Libraries Using Quantitative High-Throughput Screening (AID 1296008); details: Five cell lines viability, CellTiter-Glo ATP luminescence, 48-72 h; max response: stronger effect = lower value; note: nearly all actives have a fitted effect of over 60% in size
Outline: (§1)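 Cytotoxicity was measured as CellTiter-Glo ATP luminescence, read after 10 min at room temperature. Compound treatment of the cells lasted 48 or 72 hr at 37 degrees Celsius in a qHTS format.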

HEK293 = experiment: as above; details: Five cell lines viability, CellTiter-Glo ATP luminescence, 48-72 h; max response: stronger effect = lower value
Outline: as §1

HaCat [1] = experiment: as above; details: Five cell lines viability, CellTiter-Glo ATP luminescence, 48-72 h; max response: stronger effect = lower value
Outline: as §1

KB-3-1 = experiment: as above; details: Five cell lines viability, CellTiter-Glo ATP luminescence, 48-72 h; max response: stronger effect = lower value
Outline: as §1

NIH3T3 = experiment: as above; details: Five cell lines viability, CellTiter-Glo ATP luminescence, 48-72 h; max response: stronger effect = lower value
Outline: as §1

UISO = experiment: qHTS assay to identify novel small-molecules to repurpose for Merkel cell carcinoma treatment (AID 1296009); details: MCC and control cell lines, CellTiter-Glo viability, 72 h; series mostly up to 46 µM; note: nearly all actives have a fitted effect of over 60% in size
Outline: (§2)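 Cell viability measured by CellTiter-Glo following 72 hr compound treatment at 37 degree celsius, with NPC and MIPE libraries tested in 8- and 11-point concentration series.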

C33A = experiment: Primary qHTS to identify gynecologic anti-cancer compounds using libraries of approved drugs and bioactive compounds (AID 1345084); details: Gynecologic cancer cell panel viability, ATPlite luminescence, 48 h; series mostly up to 57.5 µM; note: nearly all actives have a fitted effect of over 55% in size
Outline: (§3)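 Cells, 1,000 per well, plated 16 h, then exposed 48 h at 37 C to compounds. Viability by ATPlite luminescence after 15 min at room temperature.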

CASKI = experiment: as above; details: Gynecologic cancer cell panel viability, ATPlite luminescence, 48 h; series mostly up to 57.5 µM
Outline: as §3

Es-2 = experiment: as above; details: Gynecologic cancer cell panel viability, ATPlite luminescence, 48 h; series mostly up to 57.5 µM
Outline: as §3

HeLa = experiment: as above; details: Gynecologic cancer cell panel viability, ATPlite luminescence, 48 h; series mostly up to 57.5 µM
Outline: as §3

Hek293T = experiment: as above; details: Gynecologic cancer cell panel viability, ATPlite luminescence, 48 h, control line for the selectivity index; series mostly up to 57.5 µM
Outline: as §3

MCC-13 = experiment: qHTS assay to identify novel small-molecules to repurpose for Merkel cell carcinoma treatment (AID 1296009); details: MCC and control cell lines, CellTiter-Glo viability, 72 h; series mostly up to 46 µM; note: nearly all actives have a fitted effect of over 60% in size
Outline: as §2

MKL-1 = experiment: as above; details: MCC and control cell lines, CellTiter-Glo viability, 72 h; series mostly up to 46 µM
Outline: as §2

WaGa = experiment: as above; details: MCC and control cell lines, CellTiter-Glo viability, 72 h; series mostly up to 46 µM
Outline: as §2

CAOV3 = experiment: Primary qHTS to identify gynecologic anti-cancer compounds using libraries of approved drugs and bioactive compounds (AID 1345084); details: Gynecologic cancer cell panel viability, ATPlite luminescence, 48 h; series mostly up to 57.5 µM; note: nearly all actives have a fitted effect of over 55% in size
Outline: as §3

MKL-2 = experiment: qHTS assay to identify novel small-molecules to repurpose for Merkel cell carcinoma treatment (AID 1296009); details: MCC and control cell lines, CellTiter-Glo viability, 72 h; series mostly up to 46 µM; note: nearly all actives have a fitted effect of over 60% in size
Outline: as §2

MCC-26 = experiment: as above; details: MCC and control cell lines, CellTiter-Glo viability, 72 h; series mostly up to 46 µM
Outline: as §2

HACAT [2] = experiment: as above; details: MCC and control cell lines, CellTiter-Glo viability, 72 h; series mostly up to 44.8 µM
Outline: as §2
% is set by controls: 0 for no effect and ±100 for the full control effect; potency is the fitted concentration of half-maximal effect.

O=C(c1ccc(Nc2nccc(-c3cc4ccccc4s3)n2)cc1)N1CCC(N2CCCC2)CC1
inactive: Potency (C33A) | Potency (CASKI) | Potency (Es-2) | Potency (HeLa) | Potency (Hek293T)
active: Potency (CRL-7250) 14.8 µM | Potency (HEK293) 5.26 µM | Potency (HaCat [1]) 23.5 µM | Potency (KB-3-1) 9.35 µM | Potency (NIH3T3) 26.4 µM and 23.1 µM | Potency (UISO) 18.7 µM

C[C@@H](Oc1cc(-c2cnn(C3CCNCC3)c2)cnc1N)c1c(Cl)ccc(F)c1Cl
inactive: Potency (MCC-13)
active: Potency (CRL-7250) 11.8 µM and 20.6 µM and 23.1 µM | Potency (HEK293) 4.18 µM and 4.11 µM and 5.8 µM | Potency (HaCat [1]) 13 µM and 10.3 µM | Potency (KB-3-1) 6.51 µM | Potency (NIH3T3) 3.72 µM and 2.91 µM and 5.17 µM | Potency (MKL-1) 13.2 µM | Potency (UISO) 14.8 µM | Potency (WaGa) 23.5 µM | Potency (C33A) 20 µM | Potency (CAOV3) 11.2 µM and 12.6 µM | Potency (CASKI) 14.1 µM | Potency (HeLa) 3.55 µM and 14.1 µM | Potency (Hek293T) 25.1 µM

CN1CC[C@@H](c2c(O)cc(O)c3c(=O)cc(-c4ccccc4Cl)oc23)[C@@H](O)C1
active: Potency (CRL-7250) 0.166 µM | Potency (HEK293) 0.148 µM | Potency (HaCat [1]) 0.372 µM | Potency (KB-3-1) 0.235 µM | Potency (NIH3T3) 0.526 µM | Potency (MCC-13) 0.59 µM | Potency (UISO) 0.264 µM

CC1=C(CO)C(=O)O[C@@H]([C@@H](C)[C@H]2CC[C@H]3[C@@H]4C[C@H]5O[C@]56[C@@H](O)C=CC(=O)[C@]6(C)[C@@H]4CC[C@]23C)C1
active: Potency (CRL-7250) 1.48 µM | Potency (HEK293) 0.332 µM | Potency (HaCat [1]) 2.64 µM | Potency (KB-3-1) 1.05 µM | Potency (NIH3T3) 2.09 µM | Potency (MCC-13) 0.662 µM | Potency (MKL-2) 0.132 µM | Potency (UISO) 0.743 µM | Potency (WaGa) 0.264 µM

Cc1ccc(C(N)=O)cc1Nc1nccc(-c2cn(C(C)C)c3cnccc23)n1
active: Potency (CRL-7250) 11.6 µM | Potency (HEK293) 6.51 µM | Potency (HaCat [1]) 23.5 µM | Potency (KB-3-1) 5.8 µM | Potency (NIH3T3) 10.5 µM | Potency (MKL-2) 20.9 µM | Potency (UISO) 4.18 µM | Potency (C33A) 3.16 µM | Potency (CASKI) 17.8 µM | Potency (HeLa) 25.1 µM | Potency (Hek293T) 17.8 µM

Cc1cc(Nc2nc(N[C@@H](C)c3ccc(F)cc3)c(C#N)cc2F)n[nH]1
active: Potency (CRL-7250) 16.6 µM and 7.31 µM | Potency (HEK293) 2.64 µM and 1.3 µM | Potency (HaCat [1]) 2.59 µM | Potency (KB-3-1) 1.05 µM and 731 nM | Potency (NIH3T3) 3.72 µM and 4.11 µM | Potency (MCC-26) 7.43 µM | Potency (Es-2) 14.1 µM | Potency (HeLa) 5.62 µM
inactive: Potency (C33A)

CCS(=O)(=O)c1cccc(-c2cc(C(=O)NC3CCN(C)CC3)c(C)c3[nH]c4ncc(C)cc4c23)c1
active: Potency (CRL-7250) 1.28 µM | Potency (HEK293) 1.87 µM and 2.02 µM | Potency (HaCat [1]) 4.18 µM and 1.61 µM | Potency (KB-3-1) 1.18 µM and 904 nM | Potency (NIH3T3) 10.5 µM and 5.7 µM | Potency (MCC-26) 4.69 µM | Potency (MKL-1) 0.132 µM | Potency (MKL-2) 8.33 µM | Potency (UISO) 2.35 µM | Potency (CASKI) 2.82 µM | Potency (Es-2) 12.6 µM | Potency (HeLa) 1.58 µM | Potency (Hek293T) 12.6 µM

CC1(C)CC(=O)c2c(C(F)(F)F)nn(-c3ccc(C(N)=O)c(NC4CCC(OC(=O)CN)CC4)c3)c2C1 (configuration not stated)
active: Potency (CRL-7250) 469 nM and 231 nM | Potency (HEK293) 118 nM and 58 nM | Potency (HaCat [1]) 2.35 µM and 517 nM | Potency (KB-3-1) 0.105 µM | Potency (NIH3T3) 418 nM and 366 nM | Potency (UISO) 0.264 µM
inactive: Potency (MKL-2) | Potency (HeLa)

O=C(O)Cn1nnc(-c2cc(N3CCC(Oc4cc(F)ccc4Br)CC3)no2)n1
active: Potency (HEK293) 1.18 µM and 1.3 µM | Potency (KB-3-1) 3.72 µM and 2.31 µM
inactive: max response (CRL-7250) 1.84% and -2.26% | outcome (HaCat [1]) | Potency (HACAT [2]) | Potency (MCC-13) | Potency (MCC-26) | Potency (MKL-1) | Potency (MKL-2) | Potency (UISO) | Potency (WaGa) | Potency (C33A) | Potency (CASKI) | Potency (HeLa) | Potency (Hek293T)
